Results: the supplement of paper PMC6555819

What was measured:
Assay in all cases: PBM binding z-score (relative to random genomic background probes); higher = stronger binding; sequences stand for … in GC…GCGATTGACAGCGTAGAATGAAGG
[1] = test system: RARb homodimer (NR concentration 270 nM)
Summary of the method: (§1)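 Regression normalization was applied to scanned fluorescence from custom Agilent 4×180K protein-binding microarrays. Before scanning, arrays were incubated 1 h with ligand-free nuclear receptor dimers, and binding was detected with antibodies against each partner (one per run). Binding z-scores use the random background probes as reference.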

[2] = test system: RARg:RXRa (NR concentration 270 nM, RXRa partner concentration 90 nM)
Summary of the method: as §1

[3] = test system: RARg homodimer (NR concentration 270 nM)
Summary of the method: as §1

[4] = test system: RXRa DBDmut IVT, anti-RXR (DBD mutation: RXRa K156A/R161A, NR concentration 90 nM)
Summary of the method: as §1

[5] = test system: RXRa homodimer (NR concentration 180 nM)
Summary of the method: as §1

[6] = test system: THRa:RXRa (NR concentration 90 nM, RXRa partner concentration 90 nM)
Summary of the method: as §1

[7] = test system: THRa homodimer (NR concentration 90 nM)
Summary of the method: as §1

[8] = test system: VDR homodimer (NR concentration 270 nM)
Summary of the method: as §1

Row | Sequence | PBM binding z-score [1] | PBM binding z-score [2] | PBM binding z-score [3] | PBM binding z-score [4] | PBM binding z-score [5] | PBM binding z-score [6] | PBM binding z-score [7] | PBM binding z-score [8]
1 | AGTATTAGTTGAGACGAGGGCAACCGATAGGTTG | 1.37 | 0.642 | 0.922 | 0.464 | 0.65 | 2.68 | 0.356 | 1.53
2 | CGAACGAGGGCATGAGTTGATAGCCAATGCCGAT | 0.853 | 1.34 | 1.88 | 2.3 | 1 | 1.24 | -0.039 | 1.56
3 | CCTAGCAGGCCAATCTCGGTCACTCAAGGCTTGA | 1.46 | 0.504 | 1.24 | 0.398 | -0.123 | 1.92 | -0.183 | -0.29
4 | CCGACTGGGGCAGAAAGGGTACCATACCATCCGG | 0.624 | 0.0836 | 0.273 | -1.36 | 0.143 | -0.36 | -0.53 | -0.349
5 | CCTAGCAGGCCAATCTGCGTCACTCAAGGCTTGA | -0.405 | -0.524 | -0.155 | 0.164 | -0.602 | -0.51 | -0.515 | -0.294
6 | CCAGACAGGTGAGAAGGTATCTCAGCCTCGATTA | -0.0686 | 0.015 | 0.26 | 0.0467 | 0.0793 | -0.219 | -0.183 | -0.56
7 | CAAACTGGGTCACGAAAGGTCAAAGTCGAATGAC | 5.73 | 7.84 | 8.05 | 2.44 | 8.52 | 5.02 | 1.75 | 3.72
